From PubChem BioAssay (NCI)
This is part of a sample that, as a whole, favours compounds with a hit. Of some 83,000 tested, about 20% had one in any assay.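 Cells were grown in 96-well plates and exposed to the test compound at a single concentration for 48 hours; results are reported as percent growth, with values below 10 considered active.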 Active and inactive are the calls of the source.

Columns and labels:
Assay in all cases: NCI-60 one-dose screen, 48 h (100 = growth as untreated, 0 = no growth, -100 = all killed)
Conditions in all cases: 10 µM unless noted
HCT-15 colon = test system: HCT-15 colon
HT29 colon = test system: HT29 colon
SNB-75 CNS = test system: SNB-75 CNS
SNB-19 CNS = test system: SNB-19 CNS
U251 CNS = test system: U251 CNS
PC-3 prostate = test system: PC-3 prostate
SK-MEL-5 melanoma = test system: SK-MEL-5 melanoma
UACC-62 melanoma = test system: UACC-62 melanoma
LOX IMVI melanoma = test system: LOX IMVI melanoma
SK-MEL-28 melanoma = test system: SK-MEL-28 melanoma

Measured: growth

C#CCNC(=O)CC[C@]1(C)[C@H]2CC[C@@H]3[C@@H]([C@@](C)(O)CCC=C(C)C)CC[C@@]3(C)[C@]2(C)CC[C@H]1C(=C)C
active: HT29 colon -30.8% [100 µM] | SNB-75 CNS -19% [100 µM] | U251 CNS -71.4% [100 µM] | SK-MEL-5 melanoma 9.4% [100 µM] | LOX IMVI melanoma -67.7% [100 µM]
inactive: HCT-15 colon 67.3% [100 µM] | SNB-19 CNS 60.9% [100 µM] | PC-3 prostate 20.5% [100 µM] | UACC-62 melanoma 34% [100 µM] | SK-MEL-28 melanoma 54.1% [100 µM]

CCOC(=O)C(C(C)=O)c1nc2sc3cc(Cl)c(Cl)cc3n2c(=O)c1C#N (stereo not given)
inactive: HCT-15 colon 109% | HT29 colon 107% | SNB-75 CNS 73% | SNB-19 CNS 93% | U251 CNS 111% | PC-3 prostate 83.9% | SK-MEL-5 melanoma 74.3% | UACC-62 melanoma 85.8% | LOX IMVI melanoma 98.1% | SK-MEL-28 melanoma 125%

C=CCc1nc2ccccc2s1
inactive: HCT-15 colon 94.3% | HT29 colon 89.9% | SNB-75 CNS 90.2% | SNB-19 CNS 110% | U251 CNS 100% | PC-3 prostate 88.1% | SK-MEL-5 melanoma 114% | UACC-62 melanoma 106% | LOX IMVI melanoma 99.3% | SK-MEL-28 melanoma 106%

COc1ncc(-c2ccc3nc(N)n(-c4ccccc4C(F)(F)F)c(=O)c3c2)cc1S(=O)(=O)Nc1ccc(F)cc1F
inactive: HCT-15 colon 29.4% | HT29 colon 10.8% | SNB-75 CNS 28.2% | SNB-19 CNS 76.1% | U251 CNS 28.2% | PC-3 prostate 39% | UACC-62 melanoma 68.8% | SK-MEL-28 melanoma 53.9%
active: SK-MEL-5 melanoma -48.9% | LOX IMVI melanoma -52.2%

COc1ccc(CC(C#N)c2ccc(Cl)cc2)cc1 (stereo not given)
inactive: HCT-15 colon 60.6% | HT29 colon 55.3% | SNB-75 CNS 75.9% | SNB-19 CNS 82.1% | U251 CNS 77.6% | PC-3 prostate 85.9% | SK-MEL-5 melanoma 76.8% | UACC-62 melanoma 69.6% | LOX IMVI melanoma 79.3% | SK-MEL-28 melanoma 91.5%

CCCCCCNC(=O)Nc1ncnc2c1ncn2-c1ccccc1
inactive: HCT-15 colon 95.2% | HT29 colon 99.4% | SNB-75 CNS 72.7% | SNB-19 CNS 94.2% | U251 CNS 94.8% | PC-3 prostate 89.4% | SK-MEL-5 melanoma 98.3% | UACC-62 melanoma 97.6% | LOX IMVI melanoma 102% | SK-MEL-28 melanoma 104%

Cc1cc(C)nc(SCC(=O)Nc2cccc(N=Cc3ccccc3O)c2)n1
inactive: HCT-15 colon 105% | HT29 colon 101% | SNB-75 CNS 81.9% | SNB-19 CNS 93% | U251 CNS 94.9% | PC-3 prostate 90.3% | SK-MEL-5 melanoma 103% | UACC-62 melanoma 94.1% | LOX IMVI melanoma 103% | SK-MEL-28 melanoma 106%

[2H]C1([2H])CCN(C(=O)C2CC2)c2cc(NS(=O)(=O)c3ccc(-c4cccc(C(N)=O)c4)cc3)ccc21
inactive: HCT-15 colon 90.7% | HT29 colon 13.6% | SNB-75 CNS 11.3% | SNB-19 CNS 41.2% | U251 CNS 29.8% | PC-3 prostate 34.2% | SK-MEL-5 melanoma 15.4% | UACC-62 melanoma 21.4% | LOX IMVI melanoma 39.2% | SK-MEL-28 melanoma 43.9%

CC[C@]12C=CCN3CC[C@@]4(c5ccc(OC)cc5N(C)[C@H]4[C@@](O)(C(=O)OC)[C@@H]1OC(=O)CCC(=O)O[C@H]1CC[C@H]4[C@@H]5CCC6=CC(=O)CC[C@@H]6[C@H]5CC[C@]14C)[C@@H]32
inactive: HCT-15 colon 14.5% [100 µM] | SNB-19 CNS 21.7% [100 µM] | U251 CNS 10.8% [100 µM] | PC-3 prostate 11.3% [100 µM]
active: HT29 colon -21.8% [100 µM] | SNB-75 CNS -27.2% [100 µM] | SK-MEL-5 melanoma -95.3% [100 µM] | UACC-62 melanoma -53.8% [100 µM] | LOX IMVI melanoma -29.5% [100 µM] | SK-MEL-28 melanoma -7.77% [100 µM]

CCN(CC)CCCC(C)Nc1c2ccc(C)cc2nc2ccc(OC)cc12 (stereo not given)
inactive: HCT-15 colon 18.2% | SNB-75 CNS 41% | SNB-19 CNS 43.7% | U251 CNS 31.2% | PC-3 prostate 30.9% | SK-MEL-5 melanoma 82.1% | UACC-62 melanoma 74.4% | SK-MEL-28 melanoma 62.1%
active: HT29 colon -26.1% | LOX IMVI melanoma -70.8%

O=C(OCc1ccc2c(Cl)cc(Cl)c(O)c2n1)N1CCNCC1
inactive: HCT-15 colon 18.5% | HT29 colon 80.6% | SNB-75 CNS 48.4% | SNB-19 CNS 37% | U251 CNS 16.2% | PC-3 prostate 29.8% | SK-MEL-5 melanoma 35.7% | UACC-62 melanoma 24.5% | LOX IMVI melanoma 32.7% | SK-MEL-28 melanoma 70.4%

Cc1ccc2c(c1)/C(=N\N=C/c1cn(C(C)C)c3ccccc13)C(=O)N2
inactive: HCT-15 colon 28.6% | HT29 colon 11.3% | SNB-75 CNS 67.3% | SNB-19 CNS 76.5% | U251 CNS 63.6% | PC-3 prostate 34.7% | SK-MEL-5 melanoma 66% | UACC-62 melanoma 50.1% | LOX IMVI melanoma 20% | SK-MEL-28 melanoma 73.4%

CCOC(=O)c1nn(C2CCCCO2)c2ccc(NC(=O)CSc3nc4ccccc4c(=O)[nH]3)cc12 (stereo not given)
inactive: HCT-15 colon 99.5% | HT29 colon 125% | SNB-75 CNS 68.5% | SNB-19 CNS 76.3% | U251 CNS 97.2% | PC-3 prostate 105% | SK-MEL-5 melanoma 98.1% | UACC-62 melanoma 94.5% | LOX IMVI melanoma 96.2% | SK-MEL-28 melanoma 105%

Cc1cc(C)c(-c2cc(O)c(-c3c(C)cc(C)cc3C)cc2O)c(C)c1
inactive: HCT-15 colon 23.6% | SNB-19 CNS 45.9% | U251 CNS 25.2% | PC-3 prostate 43.2% | SK-MEL-5 melanoma 25.5% | UACC-62 melanoma 34.2% | LOX IMVI melanoma 41.8% | SK-MEL-28 melanoma 42.8%
active: HT29 colon 8.84% | SNB-75 CNS -10.3%

O=S(=O)(NCc1ccccc1)c1ncnc2nc[nH]c12
inactive: HCT-15 colon 108% | HT29 colon 106% | SNB-75 CNS 91.4% | SNB-19 CNS 108% | U251 CNS 86% | PC-3 prostate 105% | SK-MEL-5 melanoma 99.7% | UACC-62 melanoma 96.4% | LOX IMVI melanoma 99.1% | SK-MEL-28 melanoma 107%

COc1ccc2c(c1)c(-c1noc(-c3cn(C)c4ncc(F)cc34)n1)cn2C
inactive: HCT-15 colon 84.7% | HT29 colon 78.2% | SNB-75 CNS 94.9% | SNB-19 CNS 76.2% | U251 CNS 76.6% | PC-3 prostate 91.7% | SK-MEL-5 melanoma 74.8% | UACC-62 melanoma 83.9% | LOX IMVI melanoma 52.4% | SK-MEL-28 melanoma 91.3%

N#C/C(=C(/O)CCCO)c1nc2ccccc2c(=O)[nH]1
inactive: HCT-15 colon 103% | HT29 colon 108% | SNB-75 CNS 80.6% | SNB-19 CNS 105% | U251 CNS 103% | PC-3 prostate 92.9% | SK-MEL-5 melanoma 107% | UACC-62 melanoma 96% | LOX IMVI melanoma 98% | SK-MEL-28 melanoma 110%

CSc1nc2sc3cc(Cl)c(Cl)cc3n2c(=N)c1C#N
inactive: HCT-15 colon 104% | HT29 colon 94.6% | SNB-75 CNS 69.2% | SNB-19 CNS 100% | U251 CNS 105% | PC-3 prostate 97.6% | SK-MEL-5 melanoma 86.4% | UACC-62 melanoma 82.2% | LOX IMVI melanoma 94.5% | SK-MEL-28 melanoma 108%

COc1cc2c(cc1OCCCCCOc1ccc(-n3c(C)nc4ccccc4c3=O)cc1)N=C[C@@H]1CCCN1C2=O
active: HCT-15 colon 9.39% | HT29 colon -1.24% | SNB-75 CNS -80.9% | SNB-19 CNS 1.38% | U251 CNS 3.85% | PC-3 prostate 4.39% | SK-MEL-5 melanoma -79.6% | UACC-62 melanoma -74% | LOX IMVI melanoma -32.2% | SK-MEL-28 melanoma -66.8%

O=C(Nc1cccnc1)c1ccc2ccc3ccc(C(=O)Nc4cccnc4)nc3c2n1
inactive: HCT-15 colon 19.9% | SNB-75 CNS 40.6% | SNB-19 CNS 13.2% | U251 CNS 12.2% | PC-3 prostate 33.2% | SK-MEL-5 melanoma 26.3% | UACC-62 melanoma 29% | LOX IMVI melanoma 14% | SK-MEL-28 melanoma 17.7%
active: HT29 colon 7.42%

CS(=O)(=O)c1cccnn1
inactive: HCT-15 colon 108% | HT29 colon 89.7% | SNB-75 CNS 48.9% | SNB-19 CNS 102% | U251 CNS 92.9% | PC-3 prostate 95.6% | SK-MEL-5 melanoma 92.9% | UACC-62 melanoma 90.7% | LOX IMVI melanoma 85.2% | SK-MEL-28 melanoma 117%

COc1ccc(C(=O)CCC(=O)O)cc1
inactive: HCT-15 colon 77.6% | HT29 colon 49.8% | SNB-75 CNS 99.9% | SNB-19 CNS 104% | U251 CNS 83.1% | PC-3 prostate 92.5% | SK-MEL-5 melanoma 99.8% | UACC-62 melanoma 99.7% | LOX IMVI melanoma 90.2% | SK-MEL-28 melanoma 112%

C#CCOc1ccc(C2=NN(CC3CC3)C3N=C(Cl)c4ncn(CC5CC5)c4N23)cc1OCC#C (stereo not given)
inactive: HCT-15 colon 69.5% | HT29 colon 84.3% | SNB-75 CNS 84.6% | SNB-19 CNS 98.7% | U251 CNS 70.5% | PC-3 prostate 63.7% | SK-MEL-5 melanoma 60.9% | UACC-62 melanoma 59.7% | LOX IMVI melanoma 68.4% | SK-MEL-28 melanoma 93.6%
